Compounds with a hit are over-represented: about 9% of the library has one in this group of screens.
JMJD2A Tudor inh = qHTS Assay for Inhibitors of JMJD2A-Tudor Domain; AlphaScreen JMJD2A-Tudor / H3K4me3 peptide binding; Potency, µM (doses to about 114 µM), for the others: at the highest dose activity change, negative = inhibition, most hits filed as inhibitors; 390,000 tested, 4.4% active; AID 504339, 2011; further: on the % scale 0 is the no-effect control and ±100 the full control effect; nearly all actives have a fitted effect of over 50% in size
PLK1 PBD block = qHTS for Inhibitors of PLK1-PDB (polo-like kinase 1 - polo-box domain): Primary Screen; Plk1 PBD binding of FITC phosphopeptide, fluorescence polarization; Potency, µM, inactives show max response, negative = inhibition, most hits filed as inhibitors; 360,000 tested, 2.8% active; further: series mostly up to about 57 µM; on the % scale 0 is the no-effect control and ±100 the full control effect; nearly all actives have a fitted effect of over 65% in size
G9a inh = qHTS Assay for Inhibitors of Histone Lysine Methyltransferase G9a; G9a H3K9 monomethylation, AlphaScreen, 2 h; Potency, µM (titrated, usually from 102 µM), for the others: at the top dose activity, negative = inhibition, usual class: inhibitors; 350,000 tested, 8.8% active; further: on the % scale 0 is the no-effect control and ±100 the full control effect; nearly all actives have a fitted effect of over 75% in size
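Compounds were preincubated with 20 nM G9a for 15 min, after which biotinylated H3K9 peptide (500 nM) and SAM (20 uM) started a 2 h room-temperature reaction. Monomethylated product was quantified by antibody-based AlphaScreen chemiluminescence.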
12-LOX inh = Primary qHTS assay for inhibitors of human arachidonate 12S-lipoxygenase (ALOX12): Round 2; Potency, µM (highest dose often 108 µM), for inactives: at the top dose activity change, negative = inhibition, actives largely listed as inhibitors; AID 1671190, 2021; 580,000 tested, 1.1% active; purified 12hLO, xylenol orange hydroperoxide absorbance; Polyunsaturated fatty acid lipoxygenase ALOX12 (Homo sapiens), P18054; further: on the % scale 0 is the no-effect control and ±100 the full control effect
Target sequence (P18054 whole entry, looked up): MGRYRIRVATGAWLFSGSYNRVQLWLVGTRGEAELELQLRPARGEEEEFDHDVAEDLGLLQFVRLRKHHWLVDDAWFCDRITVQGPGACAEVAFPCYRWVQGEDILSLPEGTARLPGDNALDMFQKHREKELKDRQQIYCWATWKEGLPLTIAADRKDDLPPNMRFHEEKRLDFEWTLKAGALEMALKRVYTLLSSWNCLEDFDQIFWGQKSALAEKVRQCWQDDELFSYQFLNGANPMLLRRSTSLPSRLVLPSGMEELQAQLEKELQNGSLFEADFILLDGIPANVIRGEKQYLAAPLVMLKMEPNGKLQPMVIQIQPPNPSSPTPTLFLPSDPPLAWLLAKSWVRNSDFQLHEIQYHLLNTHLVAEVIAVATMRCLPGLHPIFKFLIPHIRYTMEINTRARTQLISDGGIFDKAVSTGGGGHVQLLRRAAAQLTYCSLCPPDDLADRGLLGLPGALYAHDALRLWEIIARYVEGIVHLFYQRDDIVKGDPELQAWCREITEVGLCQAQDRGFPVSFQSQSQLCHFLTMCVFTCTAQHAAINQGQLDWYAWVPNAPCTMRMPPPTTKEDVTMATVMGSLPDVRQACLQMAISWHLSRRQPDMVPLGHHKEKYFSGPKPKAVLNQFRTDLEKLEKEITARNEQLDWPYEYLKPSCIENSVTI
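Purified human 12hLO at 150 nM in 25 mM Hepes, 0.01% Triton X-100, pH 7.0, preincubated 15 min at room temperature with compound. Reaction started with 40 uM arachidonic acid, 30 min at room temperature. Hydroperoxide measured by Fe-xylenol orange, 573/405 nm absorbance ratio.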
HP1b binding inh = HTS for Inhibitors of HP1-beta Chromodomain Interactions with Methylated Histone Tails | Chromobox protein homolog 1 (Homo sapiens), P83916 | AlphaScreen HP1-beta / biotin-H3K9me3 peptide binding | Potency, µM (series often up to 114 µM), inactives show top-dose activity change, negative = inhibition, hits mostly inhibitors | 390,000 tested, 0.56% active | AID 540317, 2011; further: nearly all actives have a fitted effect of over 70% in size
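Compound inhibition of the preformed complex between 50 nM HP1-beta and 50 nM biotinylated H3K9me3 peptide was read by AlphaScreen. Buffer was PBS pH 7.4 with 0.01% Tween-20. Incubations ran 30 min at room temperature, with 10 ug/mL donor/acceptor beads.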
BAZ2B inh = qHTS Assay for Inhibitors of BAZ2B; Potency, µM (doses to about 114 µM), without a hit: at the highest dose activity change, negative = inhibition, most hits filed as inhibitors; AID 504333, 2011; 360,000 tested, 4.4% active; AlphaScreen BAZ2B-H3K14Ac peptide displacement; Bromodomain adjacent to zinc finger domain protein 2B (Homo sapiens), Q9UIF8; further: on the % scale 0 is the no-effect control and ±100 the full control effect; nearly all actives have a fitted effect of over 60% in size
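In this displacement format the biotinylated H3(5-23) peptide acetylated at Lys14 serves as ligand at 50 nM, with BAZ2B at 50 nM in PBS pH 7.4 containing 0.01% Tween-20. Donor and acceptor beads are 10 ug/mL final.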
Numbers without * were called inactive; ? = inconclusive; / = no result shown; [ ] = dose if it differs, or a comment. The call rests on the fitted dose curve; in most records, active means well fitted curve in the direction sought with a large enough effect; inconclusive means small, poorly fitted or top-dose-only effect, or another doubt; inactive means no such curve, though single readings can be large; an effect the other way counts as inactive or inconclusive. Potency means the concentration at half of the fitted maximal effect.

SMILES	JMJD2A Tudor inh	PLK1 PBD block	G9a inh	12-LOX inh	HP1b binding inh	BAZ2B inh
O=C(Nc1ccccn1)c1ccc2c(c1)OCCO2	-3.5%	-9.0%	16.4%[59 µM]	-7.6%	16.6%	-8.0%
CCOc1ccccc1OCCN1CCC(Cc2ccccc2)CC1	44.7µM*	-1.4%	15.8µM*	-22.8%	-12.6%	56.2µM*
Cc1ccc2occ(/C=C/C(=O)O)c(=O)c2c1	3.9%[57.1 µM]	-6.1%	-4.0%	11.2%	34.9%	-5.9%
O=C(NC(=S)Nc1ncc(Br)cc1Br)c1cncc(Br)c1	50.1µM*	-24.0%	1.6%[59 µM]	?	21.2%	-2.2%
CCCNC(=O)N1N=C(c2ccc(N)cc2)c2cc3c(cc2[C@H]1C)OCO3	/	/	/	147.5%	/	/
Cc1ccc(OC(C)C(=O)N2CCN(c3ccccn3)CC2)cc1 (configuration not stated)	-31.4%	26.7µM*	/	12.5%	-14.3%[57 µM]	/
O=C1CCCC/C1=C\Nc1ccccc1C(=O)O	?	-2.8%	50.1µM*	-6.6%	13.4%	-28.2%
COCCN1C(=O)/C(=C/c2ccc(OCc3ccc(C(=O)O)cc3)c(OC)c2)SC1=Nc1ccccc1	?	?	50.1µM*	?	-22.1%	56.2µM*
CC(=O)c1cc2c(cc1NC(=O)c1c(C)nn(-c3ccc(C)cc3)c1-n1cccc1)OCO2	-0.3%	/	-10.0%[59 µM]	-8.2%	39.9%	-20.4%
COc1ccccc1Cn1[nH]nnc1=S	15.8µM*	23.8µM*	3.16µM*	22.4µM*	?	-29.8%
COC(=O)c1scc(C#N)c1N/N=C(\C#N)S(=O)(=O)c1ccc(Cl)cc1	?	-10.0%	44.7µM*	?	-9.1%	-37.3%
O=C(O)c1cccc(NC(=S)NC(=O)c2ccc3ccccc3c2)c1	-29.7%	-17.7%	56.2µM*	?	15.3%	-27.6%
CCC(C(=O)NC1CCCCCC1)n1nc(C)c2c(C)n(-c3ccccc3)nc2c1=O (configuration not stated)	?	29.9µM*	76.8%	4.7%	4.3%	-21.6%
COc1ccccc1N(C)S(=O)(=O)c1ccc(C(=O)N2CCCC(C(F)(F)F)C2)cc1 (configuration not stated)	-4.1%	-8.1%	-29.2%	/	16.3%	-23.2%
C=CCSC(=S)NC1CCS(=O)(=O)C1 (configuration not stated)	-0.7%	?	50.1µM*	-3.2%	31.3%	8.6%
O=C(NC(Cc1ccccc1)C(=O)OCC(=O)N1CCc2ccccc21)c1ccco1 (configuration not stated)	-10.9%	4.2%	14.1µM*	440.1%	9.4%	-0.9%
COc1ccccc1CN1CCNC(=O)C1CC(=O)N(C)Cc1nc(C)cs1 (configuration not stated)	-8.2%	2.8%	50.1µM*	?	44.4%	-5.5%
CN1CCN(NS(=O)(=O)c2cccs2)CC1	-6.1%	9.47µM*	1.41µM*	-0.1%	35.7%	6.1%
O=c1[nH]c2cc(Cl)c(Cl)cc2[nH]c1=O	/	/	-5.6%[2.33 µM]	-23.3%	/	/
CCn1nccc1C(=O)N1[C@@H]2CC[C@H]1CC(NC(=O)c1ccncc1)C2 (some centres not stated)	/	/	/	55.0%	/	/
COc1cc(CNC(=O)c2c(C)noc2C(C)C)ccn1	/	/	/	70.7%	/	/
CC(C)Cn1cnc2c(c(-c3ccccc3)c(-c3ccccc3)n2Cc2ccco2)c1=N	?	27.4%	?	-88.5%	-16.2%	?
Cc1ccccc1C(=O)N1CCC(C(=O)Nc2ccc(S(=O)(=O)N3CCCCC3)cc2)CC1	-11.8%	-1.4%	/	44.7µM*	10.0%	-6.9%
O=c1[nH]cc(COCC(F)CCl)c(=O)[nH]1 (configuration not stated)	-6.1%	-4.1%	10.0%[59 µM]	-1.4%	23.9%	1.8%
Cn1c(=O)c2c(ncn2CC(=O)OCC(=O)NCc2ccccc2)n(C)c1=O	/	/	/	-2.3%	/	/
SMILES	JMJD2A Tudor inh	PLK1 PBD block	G9a inh	12-LOX inh	HP1b binding inh	BAZ2B inh
Cc1ccc(NC(=O)c2ccc3ncsc3c2)cc1S(=O)(=O)N(C)C	/	/	?	?	/	56.2µM*
CCc1nnc(NC(=O)C2CC(=O)N(C3CCCC3)C2)s1 (configuration not stated)	2.1%	-15.5%	?	-9.1%	13.2%	7.6%
COc1ccc(Nc2nnc(SCc3cc(=O)n4ccsc4n3)s2)cc1	22.4µM*	?	3.98µM*	?	-2.2%	-1.9%[57.1 µM]
CN(C)S(=O)(=O)c1cc(NC(=O)c2cc(=O)c3ccccc3o2)ccc1Cl	-29.3%	-6.2%	?	-5.2%	7.2%	-17.9%
O=C(NCCN1CCN(C(=O)Nc2ccccc2)CC1)Nc1ccccc1	-6.2%	2.6%	-0.7%	8.6%	33.5%	1.7%
CC1CCc2c(sc(NC(=O)Cn3nc(C(F)(F)F)c4c3CCCCC4)c2C#N)C1 (configuration not stated)	-19.4%	26.7µM*	?	?	-35.3%	23.4%
O=C(NCc1ccc(F)cc1)c1ccc(S(=O)(=O)Nc2cccc(C(F)(F)F)c2)cc1	-6.3%	-6.5%	?	?	32.7%	4.0%
COc1ccc(C(C)NC(=O)c2noc(-c3ccc(C)cc3)n2)cc1 (configuration not stated)	/	/	/	-12.7%	/	/
CCOC(=O)C1=C(C)N=c2sc(=Cc3ccc(OCC(=O)O)cc3)c(=O)n2C1c1ccc(Cl)cc1 (configuration not stated)	/	-14.3%	/	?	/	/
N#Cc1ccc(-n2nccc2-c2cnc3n(c2=O)CCS3)cc1	50.1µM*	26.7µM*	-7.4%[12.7 µM]	89.8%[57.4 µM]	-11.1%	8.4%
Cc1c(NC(=O)c2nn(C(C)C)c(=O)c3ccccc23)c(=O)n(-c2ccccc2)n1C	/	-3.1%	/	4.5%	/	/
